Laboratory results: PubChem BioAssay (NCI)
The panel holds about 79,000 compounds, 15% with a hit somewhere; the sample as a whole holds those more often. Cut-off read from the data, not from the text of the source: active = growth inhibition above about 70%; inactive = the rest.

Assays:
[1] = NCI Yeast Anticancer Drug Screen. Data for the rad50 strain (AID 155);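 note: 0% = growth of vehicle-only cultures of the same strain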; conditions: S. cerevisiae rad50 strain growth inhibition; at 50.0 µM; active compounds read high
In short: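 Vehicle-treated cultures provide the reference for the growth inhibition reported for compound-exposed, repair-deficient yeast.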

[2] = NCI Yeast Anticancer Drug Screen. Data for the mec2-1 strain (AID 157); conditions: S. cerevisiae mec2-1 strain, at 50.0 µM, active compounds read high
In short: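 Mutant yeast (mec2-1) grown with compound; growth inhibition relative to vehicle control reported.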

[3] = NCI Yeast Anticancer Drug Screen. Data for the sgs1 mgt1 strain (AID 161);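 note: 0% = growth of cultures given vehicle only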; conditions: S. cerevisiae sgs1 mgt1 strain, at 50.0 µM, active compounds read high
In short: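 This yeast growth screen uses a strain with defined DNA-repair lesions; compound-treated growth is compared with vehicle-treated growth.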

[4] = NCI Yeast Anticancer Drug Screen. Data for the cln2 rad14 strain (AID 165);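 note: 0% = growth equal to vehicle treated cultures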; conditions: S. cerevisiae cln2 rad14 strain, at 50.0 µM, active compounds read high
In short: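 Readout is yeast growth inhibition versus vehicle-treated controls, using a strain with cln2 and rad14 alterations exposed to compound.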

[5] = NCI Yeast Anticancer Drug Screen. Data for the bub3 strain (AID 167); conditions: S. cerevisiae bub3 mutant strain, at 50.0 µM, active compounds read high
In short: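 Mutant yeast screening strain plus compound; vehicle-treated cultures serve as the 0% inhibition reference.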

[6] = NCI Yeast Anticancer Drug Screen. Data for the mlh1 rad18 strain (AID 175); conditions: S. cerevisiae mlh1 rad18 strain growth inhibition; at 50.0 µM; active compounds read high
In short: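 Genetically defined yeast (DNA repair-deficient) exposed to compounds; growth inhibition determined relative to vehicle.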

Measured: growth inhibition

CCCCn1cnc2c(=O)[nH]cnc21
inactive: [1] 3.2% | [2] 2.25% | [3] -5.15% | [4] -14.8% | [5] 8.95% | [6] 2.3%

O=Cc1ccc(F)cc1
inactive: [1] -7.9% | [2] -23.6% | [3] -4.1% | [4] -13.1% | [5] -10.6% | [6] -17.4%

NCCCN1CCCC1=O
inactive: [1] -20.1% | [2] -21.3% | [3] -14.8% | [4] 1.8% | [5] -23.3% | [6] -15.1%

NC(=O)c1cc2c3ccccc3ccn2c1-c1ccccc1
inactive: [1] 35.8% | [2] 27.2% | [3] 46.7% | [4] 62.6% | [5] 64% | [6] 60%

CN(C)Cc1ccccn1
inactive: [1] 1.1% | [2] -17% | [3] -4.25% | [4] -5.75% | [5] -13.4% | [6] 2.55%

O=Cc1ccc(Cl)c(Cl)c1
inactive: [1] -3.55% | [2] -9.5% | [3] -18.8% | [4] -16.9% | [5] -5.85% | [6] -23.1%

C(=C\c1ccncc1)/c1ccncc1
inactive: [1] 27.9% | [2] -7.2% | [3] 6.45% | [4] -0.55% | [5] 7.8% | [6] 23.6%

C#CCSc1nnnn1-c1ccccc1
inactive: [1] -0.6% | [2] -19.9% | [3] 22.2% | [4] 19.4% | [5] 15.8% | [6] 12.4%

O=c1n(CC2CO2)c(=O)n(CC2CO2)n1CC1CO1 (configuration not stated)
inactive: [1] 16.9% | [2] -5.75% | [3] 1.05% | [4] 8.35% | [5] -26.7% | [6] -8.8%

COc1ccc(C(=O)/C(=N/Nc2ccccc2)c2ccc(OC)cc2)cc1
inactive: [1] -3.45% | [2] -13.8% | [3] -1.25% | [4] 2% | [5] 1.8% | [6] 30.8%

NC(=S)N/N=C/c1ccc(Cl)cc1
inactive: [1] 47.5% | [2] 23.8% | [3] 41.5% | [4] 13.4% | [5] 22.9% | [6] 46.9%

CCNC(=O)OCCc1c2ccccc2nc2ccccc12
inactive: [1] 51.4% | [2] 36.5% | [3] 42.4% | [4] 36.1% | [5] 12.7% | [6] 54.2%

O=C(Nc1cccc(Cl)c1)c1ccc(Cl)cc1Cl
inactive: [1] 1.95% | [2] 5.85% | [3] 2.2% | [4] -48.5% | [5] 20.6% | [6] 0.1%

C1CCc2onc(-c3noc4c3CCCCC4)c2CC1
inactive: [1] -9.45% | [2] -15.8% | [3] -19.1% | [4] -1.1% | [5] -21.4% | [6] 2.8%

CC(=O)O[C@H]1CC[C@]2(C)C3=C(C(=O)C[C@H]2C1(C)C)[C@]1(C)CC[C@H]([C@H](C)CCC(=O)O)[C@@]1(C)CC3=O
inactive: [1] 42.8% | [2] -8.05% | [3] 33.2% | [4] 3.5% | [5] 2.05% | [6] 0.4%

CN(C)CCOC(=O)Nc1ccc(Cc2ccc(NC(=O)OCCN(C)C)cc2)cc1
inactive: [1] -2.1% | [2] -25.2% | [3] -1.75% | [4] 8.25% | [5] 8.7% | [6] 8.3%

CC1(C)OC(=O)CC1=O
inactive: [1] 4.6% | [2] -2.45% | [3] 0.55% | [4] 3.65% | [5] 1.8% | [6] -3.2%

Cc1ccc(S(=O)(=O)CCCl)cc1
inactive: [1] 6.8% | [2] -7.35% | [3] -21.9% | [4] -31.2% | [5] 5.3% | [6] 7.85%

CC(=O)/C(C)=N\OC(=O)Nc1ccccc1
inactive: [1] 1.2% | [2] -8.2% | [3] -2.65% | [4] -7% | [5] 9.4% | [6] -9.95%

Clc1cccc(Cl)c1CSc1nc2ccccc2n2cccc12
inactive: [1] -13.3% | [2] -26.8% | [3] 5.2% | [4] 17.6% | [5] -29.9% | [6] -19%

NNc1ncccn1
inactive: [1] 6.45% | [2] -1.15% | [3] 31.4% | [4] -3.35% | [5] -10% | [6] -0.75%

O=C(c1ccccc1)c1ccc(-c2ccc(O)cc2)cc1
inactive: [1] 37.7% | [2] 23.5% | [3] 24.9% | [4] -44.3% | [5] 57.1% | [6] -8%
